From PubChem BioAssay (EPA / NIEHS) come the findings set out here.

Results filed as inconclusive are left out. Calls of active or inactive are those of the source. Rule for the calls: active = hit-call score of the fitted dose curve at least 0.9, where 1 is the maximum; inconclusive = response in the unintended direction; inactive = score below 0.9.

Sequence of Oxysterols receptor LXR-alpha (Homo sapiens) (Q13133 whole entry, looked up): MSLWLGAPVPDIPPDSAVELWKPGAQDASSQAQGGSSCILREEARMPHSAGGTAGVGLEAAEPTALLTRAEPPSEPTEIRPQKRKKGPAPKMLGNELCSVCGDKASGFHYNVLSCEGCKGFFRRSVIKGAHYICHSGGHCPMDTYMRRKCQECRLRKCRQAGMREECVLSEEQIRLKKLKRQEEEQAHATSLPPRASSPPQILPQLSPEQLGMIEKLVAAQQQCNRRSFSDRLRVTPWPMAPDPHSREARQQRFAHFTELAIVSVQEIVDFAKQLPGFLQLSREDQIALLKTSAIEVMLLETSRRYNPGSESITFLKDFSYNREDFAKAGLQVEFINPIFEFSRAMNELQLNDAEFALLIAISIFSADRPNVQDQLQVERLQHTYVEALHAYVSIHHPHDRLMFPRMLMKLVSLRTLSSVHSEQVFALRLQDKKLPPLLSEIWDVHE

The target of the test is Oxysterols receptor LXR-alpha (Homo sapiens) (UniProt Q13133). Nature of the test: ATG_LXRa_TRANS: Attagene TRANS-FACTORIAL HepG2 Assay for human Liver X Receptor alpha (LXRa) (AID 2282980). Conditions: HepG2 Attagene TRANS reporter, LXRa transactivation. How it is done:
ATG_TRANS is a cell-based, multiplexed-readout assay that uses HepG2, a human liver cell line, with measurements taken at 24 hours after chemical dosing in a 24-well plate.ATG_LXRa_TRANS is one of 30 assay component(s) measured or calculated from the ATG_TRANS assay. It is designed to make measurements of mRNA induction, a form of inducible reporter, as detected with fluorescence intensity signals by Reverse transcription polymerase chain reaction (RT-PCR) and Capillary electrophoresis technology.Data from the assay component ATG_LXRa_TRANS was analyzed into 1 assay endpoint. This assay endpoint, ATG_LXRa_TRANS, was analyzed in the positive analysis fitting direction relative to DMSO as the negative control and baseline of activity. Using a type of inducible reporter, measures of mRNA for gain-of-signal activity can be used to understand the reporter gene at the transcription factor-level as they relate to the gene NR1H3. Furthermore, this assay endpoint can be referred to as a primary readout, because this assay has produced multiple assay endpoints where this one serves a reporter gene function. To generalize the intended target to other relatable targets, this assay endpoint is annotated to the nuclear receptor intended target family, where the subfamily is non-steroidal.
Human liver HepG2 cells are transiently transfected with multiple reporter transcription units (MRTUs) in 6-well plates using FuGene 6 reagent (Roche; 3 ml FuGene/1 mg DNA). The MRTU constructs are regulated by a cis-regulating element (promoter). […] A major difference between the CIS and TRANS system is that in CIS activities of endogenous TFs are measured, whereas the TRANS assay evaluates changes in activities of exogenous, chimeric NR-Gal4 proteins. […] At the end of 24 hour incubation, total RNA was isolated using TriZol reagent (Invitrogen). The isolated RNA is then reverse-transcribed using oligo(dT) primer and Mo-MLV reverse transcriptase (Invitrogen) with DNAse I (Ambion) treatment for 30 min. The one-tenth of the produced cDNA was amplified by PCR using Taq DNA polymerase (Invitrogen) and two reporter sequence-specific primers. The PCR products were fluorescently labeled by primer extension with 6-arboxyfluorescein (6-FAM) 5'-labeled reporter sequence-specific primer (2 min at 95 C, 20 s at 68 C and 10 min at 72 C) and these products were digested with 5U of HpaI (New England Biolabs) for 2h at 37 C. The fragments were purified using Qiaquick PCR columns (Qiagen), analyzed on an ABI 3130xL genetic analyzer (Applied Biosystems) with peak positions identified by using a set of X-rhodamine (ROX)-labeled MapMarker1000 molecular weight standards (BioVentures). The raw capillary electrophoresis data was processed using Attagraph software (Attagene).
For `COC(N)=O`, the molecule was called inactive.
For the molecule `CC(C)CBr`, the call was inactive.
For `CCOP(=S)(OCC)SCS(=O)(=O)CC` the value was “inactive”; for `Cc1ccc2c(c1N)C(=O)c1ccccc1C2=O`, “inactive”; for `CC(O)C(F)(F)C(F)(F)F` (stereo not given), “inactive”.
For `CCOP(=S)(S)OCC` the value was “inactive”; for `O=c1[nH]c2ccccc2c(=O)o1`, “inactive”.
For `CCCCN(CCCC)N=O` the value was “inactive”; for `O=S(=O)(F)C(F)(F)C(F)(F)C(F)(F)C(F)(F)C(F)(F)C(F)(F)C(F)(F)C(F)(F)F`, “inactive”; for `CC(C)(C)N(NC(=O)c1ccc(Cl)cc1)C(=O)c1ccccc1`, “inactive”.
As to `OCC(F)(F)OC(F)(F)C(F)(F)OC(F)(F)C(F)(F)OC(F)(F)F`, the result was inactive.
To `CC(Cl)CN(C)C` (stereo not given) belongs “inactive”; to `COP(=O)(CCC(=O)NCO)OC`, “inactive”.
To `Cc1ccc(C(=O)Cl)cc1` belongs “inactive”; to `O=NN1CCCC1`, “inactive”; to `CCCCc1ccccc1`, “inactive”.
Consider `FC(F)(F)c1ccc(Cl)cc1`, for which the outcome was inactive.
In the case of `ClC(Cl)c1ccccc1`, the molecule was called inactive.
To `CCCCOCCOP(=O)(OCCOCCCC)OCCOCCCC` belongs “inactive”; to `CNC(=O)Oc1ccc(N(C)C)c(C)c1`, “inactive”; to `CC(C)(C)c1ccc(O)cc1`, “inactive”.
To `O=S1(=O)OCC2C(CO1)C1(Cl)C(Cl)=C(Cl)C2(Cl)C1(Cl)Cl` (stereo not given) belongs “inactive”; to `OCC(F)(F)OC(F)(F)C(F)(F)OC(F)(F)C(F)(F)OC(F)(F)CO`, “inactive”; to `C/C(=N\NC(=O)Nc1cc(F)cc(F)c1)c1ncccc1C(=O)O`, “inactive”.
For `Nc1ccc([N+](=O)[O-])cc1Cl` the value was “inactive”; for `Nc1ccc(Cl)cc1`, “inactive”; for `CC(C)Nc1ccc(Nc2ccccc2)cc1`, “inactive”.
Regarding `Cc1c([N+](=O)[O-])cc2c(c1[N+](=O)[O-])C(C)(C)CC2(C)C`, the molecule was called inactive.
To `COC(=O)C(F)(F)C(F)(F)OC(F)(C(F)(F)F)C(F)(F)OC(F)=C(F)F` (stereo not given) belongs “inactive”; to `OCC1CO1` (stereo not given), “inactive”.
To `CC1=C(C(=O)Nc2ccccc2)S(=O)(=O)CCO1` belongs “inactive”; to `CC(O)C#N` (stereo not given), “inactive”; to `CCOC(=O)c1ccccc1N`, “inactive”.
To `O=C(CBr)OCc1ccccc1` belongs “inactive”.
As to `O=[N+]([O-])c1cc(Cl)ccc1Cl`, the molecule was called inactive.
To `O=c1ssc(Cl)c1Cl` belongs “inactive”; to `O=S(=O)(c1ccc(O)cc1)c1ccc(O)cc1`, “inactive”.
In the case of `CC(C)(C)OOC(C)(C)C`, the result was inactive.
For `CCN(CC)c1ccccc1` the value was “inactive”; for `CCCCC(CC)COC(=O)c1c(Br)c(Br)c(Br)c(Br)c1C(=O)OCC(CC)CCCC` (stereo not given), “inactive”.
